The values that follow come from ChEMBL document CHEMBL1201862, “PubChem BioAssay data set” (2004).

The whole screen tested about 400,000 compounds, of which about 2,100 (0.53%) were called active. Another 14% or so got no clear call; they are omitted. No rule for the calls is given here. Many of the other results were omitted from the sample, so actives are more common in it than they were.

In this assay the target is Ataxin-2 (Homo sapiens) (UniProt Q99700). Nature of the assay: qHTS for Inhibitors of ATXN expression. In kind it is functional. (In qHTS, concentration-response curves come from the screen itself.)
Sequence of Ataxin-2 (Homo sapiens) (Q99700 whole entry): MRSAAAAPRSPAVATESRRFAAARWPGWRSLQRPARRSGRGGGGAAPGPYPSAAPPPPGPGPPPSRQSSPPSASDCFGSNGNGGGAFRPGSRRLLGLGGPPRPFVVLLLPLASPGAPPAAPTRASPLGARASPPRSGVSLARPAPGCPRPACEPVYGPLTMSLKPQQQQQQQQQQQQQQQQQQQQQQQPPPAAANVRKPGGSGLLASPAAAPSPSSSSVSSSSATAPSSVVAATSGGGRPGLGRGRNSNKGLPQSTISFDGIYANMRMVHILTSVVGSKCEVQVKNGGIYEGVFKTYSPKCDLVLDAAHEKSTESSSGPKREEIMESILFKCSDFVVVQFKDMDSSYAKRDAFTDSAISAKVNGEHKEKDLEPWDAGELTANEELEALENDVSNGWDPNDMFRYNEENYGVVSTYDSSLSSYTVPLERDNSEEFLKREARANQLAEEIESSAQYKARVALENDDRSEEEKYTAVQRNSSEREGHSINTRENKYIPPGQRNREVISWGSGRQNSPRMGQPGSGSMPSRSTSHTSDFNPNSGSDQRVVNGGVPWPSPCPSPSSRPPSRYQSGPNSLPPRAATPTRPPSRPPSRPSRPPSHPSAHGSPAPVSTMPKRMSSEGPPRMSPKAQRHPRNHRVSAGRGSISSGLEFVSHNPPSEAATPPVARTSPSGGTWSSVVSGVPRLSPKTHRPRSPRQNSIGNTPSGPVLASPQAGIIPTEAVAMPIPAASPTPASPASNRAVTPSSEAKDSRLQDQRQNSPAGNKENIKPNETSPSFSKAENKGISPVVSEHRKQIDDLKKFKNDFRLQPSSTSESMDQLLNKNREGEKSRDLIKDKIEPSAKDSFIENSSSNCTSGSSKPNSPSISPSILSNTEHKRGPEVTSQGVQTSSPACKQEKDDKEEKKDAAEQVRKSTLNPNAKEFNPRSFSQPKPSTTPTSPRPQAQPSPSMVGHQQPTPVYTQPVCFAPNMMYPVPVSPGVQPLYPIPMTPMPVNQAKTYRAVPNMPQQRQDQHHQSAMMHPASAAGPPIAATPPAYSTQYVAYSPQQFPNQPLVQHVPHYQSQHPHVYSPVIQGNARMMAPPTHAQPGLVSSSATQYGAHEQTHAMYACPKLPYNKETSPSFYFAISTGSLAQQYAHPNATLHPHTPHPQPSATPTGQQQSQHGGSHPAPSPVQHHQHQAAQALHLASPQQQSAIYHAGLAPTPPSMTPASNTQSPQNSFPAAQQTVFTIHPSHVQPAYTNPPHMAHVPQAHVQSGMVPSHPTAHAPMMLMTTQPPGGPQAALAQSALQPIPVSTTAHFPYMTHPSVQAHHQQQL
For the molecule `CCn1nc(-c2ccccc2)c2nc3ccccc3nc21`, the Potency result is “inactive”.

Turning to `O=C(Cn1ncc(Cl)c(Cl)c1=O)NCC1CCCCC1`, the Potency is 31.6 µM (active).

As to `CCCc1nn(C)c(C(=O)Nc2ccc(Cl)cc2)c1Cl`, the Potency entry was “inactive”.

On to `C[n+]1c(/C=C/c2ccc(O)cc2)ccc2ccccc21`, for which the Potency was 26.7 µM (active).

On to `CC[C@]12c3[nH]c4ccc(Cl)cc4c3CCN1C(=O)[C@@H](CC(=O)NCCC1=CCCCC1)C[C@@H]2C(=O)N1CCN(C(=O)c2ccco2)CC1`, for which the Potency is 25.1 µM (active).

With `CCC/C=C/c1ccc(CN2C(C(C)C)C(=O)N(Cc3cn(CCC4OCCCO4)nn3)CCS2(=O)=O)cc1` (centres undefined), the Potency was 22.4 µM (active).

Take `CN1CCN(C(=O)c2ccc(C(F)(F)F)cc2)CC1`: the Potency entry is “inactive”.

For `CCCCCCCCCCOC(=O)Cn1c(COc2ccc(Cl)cc2)[n+](C)c2ccccc21`, the Potency was 25.1 µM (active).

As to `O=C(O)CN1C(=O)/C(=C\c2cccc(OCc3ccc(Cl)cc3)c2)SC1=S`, the Potency result is “inactive”.

In the case of `CCOc1cc(CNCCO)cc(Br)c1OCc1ccc(Cl)cc1Cl`, the Potency was 39.8 µM (active).

Regarding `Cc1ccc(NC2=C(C(=O)Nc3c(C)cc(C)cc3C)C(=N)C(C(=O)Nc3ccc(OC(F)(F)F)cc3)S2)cc1` (centres undefined), the Potency was 18.9 µM (active).

Turning to `N=c1c(C(=O)NCC2CCCO2)cc2c(=O)n3ccccc3nc2n1Cc1ccc(F)cc1` (centres undefined), the Potency result is “inactive”.

Consider `CCc1cc(C(=O)c2ccc(C)cc2)c(NC(=O)CCl)s1`, for which the Potency was 31.6 µM (active).

For `Cc1ccc(S(=O)(=O)N2CCCN(C(=O)c3ccc(-n4cccn4)cc3)CC2)cc1`, the Potency result is “inactive”.

For the molecule `COc1ccc(CNc2nc3ccccc3n2C(C)C)c(O)c1`, the Potency result is “inactive”.

As for `COc1ccc(-c2ccc(/C=N/NC(=O)c3cccnc3)o2)c([N+](=O)[O-])c1`, the Potency entry was “inactive”.

As for `Cc1ccc(-c2nc3ccc(C)cn3c2Cc2ccsc2)cc1`, the Potency was 22.4 µM (active).

For the molecule `Cc1cc(C)c(C#N)c(OCc2ccc(Cl)nc2)n1`, the Potency entry is “inactive”.

For `COCCCN=C(S)N1CCN(c2nc(-c3cccc(OC)c3)cs2)CC1`, the Potency entry is “inactive”.

In the case of `CCN(CC)CCCNC(=O)c1cn(-c2cccc(OC)c2)c(=O)c2ccccc12`, the Potency entry is “inactive”.

For the molecule `COC(=O)c1sc(-c2ccc(Cl)cc2)cc1NC(=O)/C=C/C(=O)O`, the Potency was 28.2 µM (active).

Take `CC(C)OCCCNC(=O)CN1C(=O)c2cccc3cccc1c23`: the Potency entry was “inactive”.

Regarding `O=C(NCCCN1CCOCC1)c1cc2nc(-c3ccco3)cc(C(F)(F)F)n2n1`, the Potency entry is “inactive”.

On to `COc1ccc2cc3cc(C(=O)Nc4ccccc4N4CCN(C)CC4)oc3nc2c1`, for which the Potency is 39.8 µM (active).

Take `Cc1c2ccccc2nc2c(F)c(NC(C)C)c(F)c(F)c12`: the Potency result was “inactive”.

Take `CCc1ccc(NC(=O)N(Cc2cn(CC)c3ccccc23)C2CCCCC2)cc1`: the Potency was 35.5 µM (active).

`CCN(c1ccccc1)S(=O)(=O)c1ccc(Cl)c(C(=O)N2CCCC2)c1`: the Potency result is “inactive”.

As to `CCOc1ccc2nc(NCCCNC(=O)c3cc(OC)c(OC)c(OC)c3)c(C#N)cc2c1`, the Potency entry was “inactive”.

Turning to `CCOc1cc(C2c3c(-c4ccc(Br)cc4)n[nH]c3C(=O)N2c2ccc(Cl)cc2)ccc1O` (centres undefined), the Potency was 28.2 µM (active).

As to `CCOC(=O)COc1ccccc1/C=C\[N+](=O)[O-]`, the Potency was 6.31 µM (active).

Turning to `CCOC(=O)C1=C(COc2ccccc2)NC(=O)NC1c1ccc2ccccc2c1` (centres undefined), the Potency was 35.5 µM (active).

With `CC1CCN(c2ccc3c(c2)S(=O)(=O)c2cccc(C(=O)O)c2C3=O)CC1`, the Potency result is “inactive”.

Take `Cc1cc(N2CCN(c3ccc(C(F)(F)F)cc3[N+](=O)[O-])CC2)c2ccccc2n1`: the Potency result was “inactive”.

For `Oc1cnnc(Nc2ccc(Nc3ccccc3)cc2)n1`, the Potency entry is “inactive”.

For `COc1ccccc1OCCn1c(C)c(C=O)c2ccccc21`, the Potency entry is “inactive”.

With `Cc1cccn2c(=O)c3cc(C#N)/c(=N\C(=O)c4cccs4)n(CCCOC(C)C)c3nc12`, the Potency result was “inactive”.

For `CN(C)S(=O)(=O)c1ccc2oc(SCC(=O)c3c(N)n(C4CC4)c(=O)[nH]c3=O)nc2c1`, the Potency result was “inactive”.

Consider `O=C1C=C(N2CCCCC2)c2ccccc2C1=O`, for which the Potency is 18.9 µM (active).

Consider `O=C(Cc1csc(N2CCOCC2)n1)N/N=C/c1ccccc1C(=O)O`, for which the Potency result was “inactive”.

With `CCCOc1ccc(CN(CCC#N)C(=S)NC(=O)c2ccccc2)cc1`, the Potency is 39.8 µM (active).

For `COc1cccc(OC)c1C(=O)Nc1ccccc1Sc1ccccc1`, the Potency entry is “inactive”.

For the molecule `COc1cc(/C=C/C(=O)Nc2ccc(S(=O)(=O)Nc3onc(C)c3C)cc2)cc(OC)c1OC`, the Potency entry is “inactive”.

Consider `COc1cc(NC(=O)c2oc3ccccc3c2C)ccc1NC(=O)c1ccco1`, for which the Potency result is “inactive”.

As for `CN(C)CC1CCC/C(=C\c2ccc(OC(=O)/C=C/c3ccccc3)cc2)C1=O` (centres undefined), the Potency is 35.5 µM (active).

With `Cc1c(Cc2ccccc2)sc(/N=C/c2ccc3ccccc3c2)c1C(N)=O`, the Potency result was “inactive”.

Take `O=C(C(Cc1ccccc1)n1cccc1)N1CCCCC1` (centres undefined): the Potency result was “inactive”.

In the case of `O=C(CCN1Cc2ccccc2C1)c1ccc2c(c1)OCCO2`, the Potency was 25.1 µM (active).

For the molecule `COC1=C(c2ccccc2)C(=O)c2ccccc2C1=O`, the Potency result was “inactive”.

In the case of `CCOC(CN=c1nc(N(C)C)ss1)OCC`, the Potency is 29.9 µM (active).

`O=[N+]([O-])c1ccc(-c2cn3nc(-c4ccccc4)c(-c4ccccc4)nc3n2)cc1`: the Potency entry is “inactive”.

Regarding `COc1ccc(N2CCN(C(=O)c3ccc(Cn4c(=S)[nH]c5ccc(N6CCOCC6)cc5c4=O)cc3)CC2)cc1`, the Potency result is “inactive”.

Regarding `Cc1ccc(CNC(=O)c2ccc3c(O)c(O)c(-c4ccc(C)cc4)nc3c2)cc1`, the Potency entry is “inactive”.

On to `Cc1ccc(S(=O)(=O)Nc2ccccc2/C=N/c2nc3ccccc3n2C)cc1`, for which the Potency entry is “inactive”.

Consider `COc1ccc(OC)c(S(=O)(=O)Nc2ccc(O)c3ccccc23)c1`, for which the Potency was 28.2 µM (active).

Consider `Cc1cn(-c2cc(C(=O)Nc3ccc(C)c(NC(=O)C(=O)c4c[nH]c5ccccc45)c3)cc(C(F)(F)F)c2)cn1`, for which the Potency was 20 µM (active).

As to `COCCCNC(=O)C[S+]([O-])Cc1nc(-c2ccccc2C)oc1C` (centres undefined), the Potency entry was “inactive”.

In the case of `O=C(NCc1ccccc1)c1cc2ccc(O)cc2oc1=O`, the Potency entry is “inactive”.

Consider `CC(C)n1c(=N)c(C(=O)NCc2cccnc2)cc2c(=O)n3ccccc3nc21`, for which the Potency result is “inactive”.

Take `CC(C)(C)c1ccc(SC2=C[C@@]3(O)CC[C@@H](O)[C@@](Sc4ccc(C(C)(C)C)cc4)(C2=O)[C@H]3O)cc1`: the Potency was 25.1 µM (active).

As to `CC(=O)Nc1ccc2nc3ccccc3nc2c1`, the Potency result was “inactive”.

Take `CCOc1cc(C(=O)NC2=NCCS2)cc(OCC)c1OCC`: the Potency result was “inactive”.

As for `COc1ccc2nc(N3CCCC(O)C3)c(C#N)cc2c1` (centres undefined), the Potency result was “inactive”.

For the molecule `COc1ccc(OC)c(Nc2cc(C(=O)NCc3ccccc3)c3ccccc3n2)c1`, the Potency entry is “inactive”.

As to `O=C(CSc1nnc(NC(=O)c2ccco2)s1)NCc1ccc2c(c1)OCO2`, the Potency entry is “inactive”.
